Data taken from PubChem BioAssay AID1159580 (chemical genetic matrix, 2015).
About 2,000 (36%) of roughly 5,500 compounds were called active. About 18% were inconclusive and are not listed. No stated cut-off is given here; in the data, active means normalized growth mostly below about 0.91 (no sharp cut-off); inconclusive means no clear call, values can overlap the other calls; inactive means mostly above about 0.92. Some of the results follow.

Experiment: chemical genetic growth profiling, strain panel (AID 1159580);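 further: tested at 20 µM; growth read once vehicle control cultures reached saturation at 30 °C; 1 = growth at the plate median or of vehicle wells; lower values mean less growth of the strain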
Conditions: growth OD

Measured: normalized growth

CC[C@@H]1[C@@H](O)N2C3C[C@H]1C1C(O)[C@]4(C[C@@H]12)c1ccccc1N(C)[C@@H]34 (some centres not stated)
inactive: S. cerevisiae deletion strains, locus YJR075W, strain HOC1, active compounds read low 0.986 | S. cerevisiae deletion strains, locus YKL009W, strain mrt4, active compounds read low 1.02 | S. cerevisiae deletion strains, locus YKL068W, active compounds read low 0.987 | S. cerevisiae deletion strains, locus YKL085W, strain MDH1 (second series), active compounds read low 0.997 | S. cerevisiae deletion strains, locus YKL085W, strain MDH1, active compounds read low 0.997 | S. cerevisiae deletion strains, locus YKL160W, strain elf1, active compounds read low 1 | S. cerevisiae deletion strains, locus YKL190W, strain CNB1, active compounds read low 0.989 | S. cerevisiae deletion strains, locus YKR001C, strain vps1, active compounds read low 0.965 | S. cerevisiae deletion strains, locus YKR026C, strain gcn3, active compounds read low 1.02 | S. cerevisiae deletion strains, locus YKR091W, strain srl3, active compounds read low 1.03 | S. cerevisiae deletion strains, locus YLL001W, strain dnm1, active compounds read low 1.02 | S. cerevisiae deletion strains, locus YLL026W, active compounds read low 1 | S. cerevisiae deletion strains, locus YLL041C, strain sdh2, active compounds read low 1.05 | S. cerevisiae deletion strains, locus YLR027C, strain aat2, active compounds read low 1.02 | S. cerevisiae deletion strains, locus YLR039C, strain RIC1, active compounds read low 0.985 | S. cerevisiae deletion strains, locus YLR058C, strain SHM2, active compounds read low 0.992 | S. cerevisiae deletion strains, locus YLR102C, strain apc9, active compounds read low 0.973 | S. cerevisiae deletion strains, locus YLR113W, strain HOG1, active compounds read low 0.996 | S. cerevisiae deletion strains, locus YLR221C, strain rsa3, active compounds read low 1.01 | S. cerevisiae deletion strains, locus YLR258W, strain gsy2, active compounds read low 1.03 | S. cerevisiae deletion strains, locus YLR262C, strain YPT6 (second series), active compounds read low 1.01 | S. cerevisiae deletion strains, locus YLR262C, strain YPT6, active compounds read low 0.984 | S. cerevisiae deletion strains, locus YLR268W, strain sec22, active compounds read low 0.935 | S. cerevisiae deletion strains, locus YLR320W, strain mms22, active compounds read low 1.01 | S. cerevisiae deletion strains, locus YLR330W, strain CHS5, active compounds read low 0.994 | S. cerevisiae deletion strains, locus YLR342W, strain FKS1 (second series), active compounds read low 1.01 | S. cerevisiae deletion strains, locus YLR342W, strain FKS1, active compounds read low 1.01 | S. cerevisiae deletion strains, locus YLR357W, strain rsc2, active compounds read low 1.09 | S. cerevisiae deletion strains, locus YLR370C, strain arc18, active compounds read low 1.03 | S. cerevisiae deletion strains, locus YLR371W, strain rom2, active compounds read low 0.975 | S. cerevisiae deletion strains, locus YLR384C, strain iki3, active compounds read low 1.03 | S. cerevisiae deletion strains, locus YLR418C, strain cdc73, active compounds read low 0.961 | S. cerevisiae deletion strains, locus YML016C, strain PPZ1, active compounds read low 0.992 | S. cerevisiae deletion strains, locus YML032C, strain rad52, active compounds read low 0.954 | S. cerevisiae deletion strains, locus YML120C, strain ndi1, active compounds read low 1.02 | S. cerevisiae deletion strains, locus YML124C, strain tub3, active compounds read low 0.982 | S. cerevisiae deletion strains, locus YMR058W, strain fet3, active compounds read low 1.01 | S. cerevisiae deletion strains, locus YMR078C, strain ctf18, active compounds read low 0.958 | S. cerevisiae deletion strains, locus YMR125W, strain sto1, active compounds read low 1.06 | S. cerevisiae deletion strains, locus YMR129W, active compounds read low 1.01 | S. cerevisiae deletion strains, locus YMR205C, strain PFK2, active compounds read low 1.03 | S. cerevisiae deletion strains, locus YMR223W, strain ubp8, active compounds read low 0.996 | S. cerevisiae deletion strains, locus YMR231W, strain pep5, active compounds read low 1.03 | S. cerevisiae deletion strains, locus YMR263W, strain SAP30, active compounds read low 1 | S. cerevisiae deletion strains, locus YMR307W, strain GAS1, active compounds read low 0.974 | S. cerevisiae deletion strains, locus YNL067W, strain RPL9B, active compounds read low 0.981 | S. cerevisiae deletion strains, locus YNL071W, strain lat1, active compounds read low 1.03 | S. cerevisiae deletion strains, locus YNL128W, strain TEP1, active compounds read low 0.991 | S. cerevisiae deletion strains, locus YNL153C, strain GIM3, active compounds read low 0.992 | S. cerevisiae deletion strains, locus YNL183C, strain NPR1, active compounds read low 0.917 | S. cerevisiae deletion strains, locus YNL209W, strain ssb2, active compounds read low 1.04 | S. cerevisiae deletion strains, locus YNL233W, strain BNI4, active compounds read low 0.977 | S. cerevisiae deletion strains, locus YNL248C, strain rpa49, active compounds read low 1.01 | S. cerevisiae deletion strains, locus YNL250W, strain rad50, active compounds read low 0.981 | S. cerevisiae deletion strains, locus YNL271C, strain bni1, active compounds read low 0.973 | S. cerevisiae deletion strains, locus YNL298W, strain CLA4, active compounds read low 0.968 | S. cerevisiae deletion strains, locus YNL307C, strain MCK1, active compounds read low 0.99 | S. cerevisiae deletion strains, locus YNL322C, strain KRE1 (second series), active compounds read low 1.05 | S. cerevisiae deletion strains, locus YNL322C, strain KRE1, active compounds read low 0.998 | S. cerevisiae deletion strains, locus YNR049C, strain mso1, active compounds read low 1.03 | S. cerevisiae deletion strains, locus YNR052C, strain pop2, active compounds read low 0.982 | S. cerevisiae deletion strains, locus YOL006C, strain TOP1, active compounds read low 0.921 | S. cerevisiae deletion strains, locus YOL012C, strain htz1 0.945 | S. cerevisiae deletion strains, locus YOL147C, strain pex11, active compounds read low 0.974 | S. cerevisiae deletion strains, locus YOR001W, strain rrp6, active compounds read low 1.02 | S. cerevisiae deletion strains, locus YOR061W, strain CKA2, active compounds read low 0.97 | S. cerevisiae deletion strains, locus YOR069W, strain VPS5, active compounds read low 0.995 | S. cerevisiae deletion strains, locus YOR070C, strain gyp1, active compounds read low 1.03 | S. cerevisiae deletion strains, locus YOR080W, strain dia2, active compounds read low 1.04 | S. cerevisiae deletion strains, locus YOR083W, strain WHI5, active compounds read low 0.979 | S. cerevisiae deletion strains, locus YOR106W, strain vam3, active compounds read low 1.04 | S. cerevisiae deletion strains, locus YOR136W, strain idh2, active compounds read low 0.98 | S. cerevisiae deletion strains, locus YOR144C, strain elg1, active compounds read low 0.962 | S. cerevisiae deletion strains, locus YOR184W, strain ser1, active compounds read low 0.97 | S. cerevisiae deletion strains, locus YOR231W, strain MKK1, active compounds read low 1.01 | S. cerevisiae deletion strains, locus YOR265W, strain rbl2, active compounds read low 1.03 | S. cerevisiae deletion strains, locus YOR270C, strain vph1, active compounds read low 1.14 | S. cerevisiae deletion strains, locus YOR290C, strain snf2, active compounds read low 1.02 | S. cerevisiae deletion strains, locus YOR316C, strain cot1, active compounds read low 0.975 | S. cerevisiae deletion strains, locus YPL051W, strain arl3, active compounds read low 1.02 | S. cerevisiae deletion strains, locus YPL055C, strain LGE1, active compounds read low 1 | S. cerevisiae deletion strains, locus YPL078C, strain atp4, active compounds read low 1.03 | S. cerevisiae deletion strains, locus YPL106C, strain sse1, active compounds read low 1.06 | S. cerevisiae deletion strains, locus YPL240C, strain hsp82, active compounds read low 1.02 | S. cerevisiae deletion strains, locus YPL241C, strain CIN2, active compounds read low 0.994 | S. cerevisiae deletion strains, locus YPL256C, strain CLN2, active compounds read low 0.982 | S. cerevisiae deletion strains, locus YPR119W, strain clb2, active compounds read low 0.972 | S. cerevisiae deletion strains, locus YPR141C, strain kar3, active compounds read low 0.979 | S. cerevisiae deletion strains, locus YPR163C, strain tif3, active compounds read low 0.966 | S. cerevisiae deletion strains, locus YPR167C, strain met16, active compounds read low 0.976 | S. cerevisiae deletion strains, strain wtn01, active compounds read low 0.963 | S. cerevisiae strains, strain wild type, active compounds read low 0.994
